# Only some compounds are listed: those with a hit (about 3% of all), similar ones and a draw of the others.
# esBAF inh – inhibitors of esBAF chromatin remodeling in mouse ES cells; Bmi1-luciferase knock-in reporter, 24 h; 100% = twice the neutral-well signal; reporter increase, % at 12.5 µM; 350,000 compounds, 2% hits; in the data active = activation above about 40%; inconclusive = no clear call, values can overlap the other calls;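 note: 0% = median of the plate's neutral control wells and 100% = double that signal; a rise in the Bmi1 reporter signal indicates esBAF inhibition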
# C2C12 statin – suppressors of simvastatin-induced myotoxicity in C2C12 myotubes. ATP luminescence, 48 h; scaled: DMSO 0, geranylgeraniol control 100. rescue of ATP level, % at 7.49 µM. 330,000 compounds, 0.78% hits;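 active = mean ATP rescue above about 67%, or every replicate alone reaching that limit, limit read from the data, passing the limit was not always enough; inconclusive = no clear call, values can overlap the other calls; inactive = mean under the limit and some replicate under it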;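 note: myotubes were challenged with 10 µM simvastatin during compound exposure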
# MITF TRPM1 HTS – activators of MITF-driven TRPM1 promoter activity in SK-MEL-5 cells. SK-MEL-5 TRPM1-promoter luciferase, 24 h; % of positive control, neutral wells = 0. activation, % at 12.5 µM. 300,000 compounds, 0.75% hits;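 active = mean activation of at least 80% with every replicate also reaching 80%; inconclusive = mean reaches 80% but some replicate falls short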;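 note: 0% = neutral control wells and 100% = parthenolide positive control wells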
# Wnt act – activates Wnt/beta-catenin signaling in a reporter cell assay | 300,000 compounds, 1.2% hits | activator, plate reader | activation, % at 9.35 µM; in the data active = activation above about 30%, passing the limit was not always enough; inconclusive = no clear call, values can overlap the other calls;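 note: 0% = neutral control wells and 100% = positive control wells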
# * marks the source's active call; other numbers are inactive results; ? = inconclusive; nt = no result given.
SMILES,esBAF inh,C2C12 statin,MITF TRPM1 HTS,Wnt act
CNC(=O)/C(C#N)=C/c1ccc(-c2ccccc2[N+](=O)[O-])o1,nt,nt,18,-4
COc1ccc2cc(-c3csc(-c4cccnc4)n3)ccc2c1,59*,1,?,nt
O=C1/C(=C/c2ccccc2)CCCc2ccccc21,49*,-2,nt,29
Cc1ccnc(NC(=O)c2ccc(OCC3CCCO3)cc2)c1 (stereo unspecified),nt,nt,-23,35*
O=C(C[C@@H]1C[C@@H]2c3cc(NC(=O)NC4CCCC4)ccc3O[C@@H]2[C@H](CO)O1)NCc1ccncc1,7,2,nt,nt
CO[C@H]1CN(C)C(=O)c2ccc(NC(C)=O)cc2OC[C@H](C)N(C(=O)C2CCC2)C[C@H]1C,-3,-11,nt,nt
CCN(CC)C(=O)c1ccc(COc2ccccc2Br)o1,73*,-7,25,nt
Cc1nc2c(-c3ccccc3)c[nH]n2c(=O)c1Cc1ccccc1,47*,-3,20,6
Cn1nnc(NC(=O)CSc2nnnn2-c2ccc(F)cc2)n1,-8,-18,nt,-2
O=C(CSc1nc2ccccc2o1)NC(=O)NCc1ccco1,-5,2,0,-1
O=C(COC(=O)c1ccccc1NC(=O)c1ccco1)NCCC1=CCCCC1,63*,3,29,nt
CO[C@H]1CN(C)C(=O)c2cc(NC(=O)Cc3ccccc3)ccc2OC[C@H](C)N(C(=O)c2ccccc2F)C[C@H]1C,-6,-12,nt,nt
C[C@@H]1CN([C@H](C)CO)C(=O)c2cc(NC(=O)Nc3cccc4ccccc34)ccc2O[C@@H](C)CCCCO[C@H]1CN(C)C(=O)NC1CCCCC1,6,-8,nt,nt
CCCC(=O)c1ccc(N2CCN(C(=O)OCC)CC2)c(F)c1,15,15,6,-4
O=C(NC1CCCc2ccccc21)c1ccc2c(c1)OCO2 (stereo unspecified),10,-4,-7,-1
COC(=O)c1c(-c2ccc(OC)cc2)sc2ccc(N3CCOCC3)cc12,42*,-44,69,11
COc1cccc2cc(-c3csc(CCn4nc(C)cc4C)n3)c(=O)oc12,23,89*,nt,0
Cc1c(C(=O)NCc2cccs2)oc2ccc(Br)cc12,51*,6,nt,nt
COc1ccc(NC(=O)Nc2ccc3c(c2)C(=O)N([C@H](C)CO)C[C@@H](C)[C@H](CN(C)S(=O)(=O)c2cn(C)cn2)OCCCC[C@H](C)O3)cc1,1,nt,nt,nt
CC(=O)N(C)C[C@@H]1Oc2ncc(-c3cccc(F)c3)cc2C(=O)N([C@@H](C)CO)C[C@@H]1C,5,-2,nt,nt
Cc1[nH]n(-c2ccccc2)c(=O)c1N=Nc1ccc2c(c1)OCCO2,nt,nt,74,35*
C=C[C@@H]1c2c(F)cccc2N(S(=O)(=O)c2ccc(C)cc2)[C@H](c2ccc(C(=O)OC)cc2)C1(C#N)C#N,-2,126*,0,4
COc1ccc(CN(C)C[C@H]2Oc3ccc(NS(=O)(=O)c4ccccc4)cc3CC(=O)N([C@@H](C)CO)C[C@@H]2C)cc1,0,66*,nt,nt
C[C@@H]1CN([C@H](C)CO)C(=O)CCCn2nncc2CO[C@@H]1CN(C)Cc1ccc2c(c1)OCCO2,-11,9,nt,nt
Cc1ccc(CC2CC(=O)N(CCc3ccc4c(c3)OCO4)C2=O)cc1 (stereo unspecified),-2,147*,1,-4
SMILES,esBAF inh,C2C12 statin,MITF TRPM1 HTS,Wnt act
Cc1cccc(OCCCC(=O)Nc2ccccc2C(F)(F)F)c1,-5,97*,5,-5
COc1ccc(OC(=O)c2cccc([N+](=O)[O-])c2)c(C(=O)/C=C/c2cccs2)c1,-9,8,7,-4
COc1ccc(S(=O)(=O)N(C)C[C@@H]2Oc3ccc(NS(=O)(=O)c4ccc(Cl)cc4)cc3CC(=O)N([C@@H](C)CO)C[C@H]2C)cc1,4,73*,nt,nt
CC(C)(C)C1CCC(C(=O)Nc2nccs2)CC1 (stereo unspecified),53*,-2,nt,0
COc1ccc(CC(=O)NC(CC(=O)O)c2cccc([N+](=O)[O-])c2)cc1 (stereo unspecified),-7,122*,-1,-1
Brc1ccc2[nH]c3c(c2c1)CCC3,-5,-4,4,1
Cc1cc(C(=O)CN2C(=O)NC3(CCCCCC3)C2=O)c(C)n1C,44*,14,25,29
C[C@@H]1CN([C@H](C)CO)C(=O)Cc2cc(NS(=O)(=O)c3ccc(F)cc3)ccc2O[C@H]1CN(C)CC1CCCCC1,4,108*,nt,nt
O=C(N/N=C\c1ccco1)Nc1cccc(Cl)c1,nt,nt,64,48*
CN1[C@@H]2c3ccc(/C=C/c4ccccc4)c(=O)n3C[C@@H]2[C@@H](CO)[C@@H]1C(=O)N1CCCCC1,7,-3,nt,nt
COCCCNC(=O)CSc1ccsc1[N+](=O)[O-],nt,nt,5,-1
C[C@@H]1CCCCO[C@@H](CN(C)CC2CCCCC2)[C@H](C)CN([C@H](C)CO)C(=O)c2cc(NC(=O)Nc3ccccc3)ccc2O1,-2,nt,nt,nt
O=C1Cc2c([nH]c3ccc(Br)cc23)-c2ccccc2N1,nt,nt,nt,96*
CCOC(=O)C1=C(CP(=O)(c2ccccc2)c2ccccc2)NC(=O)NC1c1ccc(OC)cc1 (stereo unspecified),nt,nt,-10,84*
CN1CCN(C(=O)C[C@@H]2CC[C@@H](NC(=O)Cc3ccccn3)[C@H](CO)O2)CC1,1,-6,nt,nt
Clc1ccc(COn2c(-c3ccc(Cl)cc3)nc3ccccc32)cc1,-2,5,2,19
CN1C2CCC1/C(=C\c1ccccc1)C(=O)/C2=C\c1ccccc1,10,67*,-30,1
CO[C@@H]1CN(C)C(=O)c2cc(NC(=O)C3CC3)ccc2OC[C@@H](C)N(Cc2ccccc2C(=O)O)C[C@H]1C,-4,0,nt,nt
C=C(C)c1sc(-c2ccccc2)nc1C,nt,nt,nt,-3
Cc1ccc(S(=O)(=O)N2CCN(S(=O)(=O)c3ccc(C)cc3)C2c2ccccc2)cc1,-2,139*,5,-3
O=C(Nc1nc(-c2ccc(F)cc2)cs1)C1CCCO1 (stereo unspecified),nt,nt,85*,45*
C[C@@H]1CN([C@@H](C)CO)C(=O)c2cc(NS(=O)(=O)c3cccs3)ccc2O[C@@H](C)CCCCO[C@H]1CN(C)Cc1ccc2c(c1)OCO2,-5,nt,nt,nt
O=C(C[C@H]1CC[C@@H](NC(=O)C2CCC2)[C@H](CO)O1)NCCCN1CCOCC1,1,-6,nt,nt
CO[C@@H]1CN(C)C(=O)c2ccc(NC(=O)Nc3ccc4c(c3)OCO4)cc2OC[C@H](C)NC[C@@H]1C,60*,7,nt,nt
N=C1/C(=C/c2ccc(OCc3ccccc3)cc2)C(=O)N=C2SC(CC(=O)N3CCOCC3)=NN12,42*,-14,35,3
SMILES,esBAF inh,C2C12 statin,MITF TRPM1 HTS,Wnt act
CN(C)CCCNC(=O)C[C@@H]1CC[C@H](NS(=O)(=O)c2ccccc2)[C@@H](CO)O1,-1,-1,nt,nt
Cc1ccc(OCC(=O)O/N=C(\N)c2cccnc2)cc1,nt,nt,37,14
CO[C@@H]1CC[C@@H]2CCOc3ccc(C#N)cc3C(=O)N(C)C[C@@H](OC)[C@H](C)C(=O)N(C)C[C@@H]1O2,-4,-14,nt,nt
CSc1ccc(CN(C)C(=O)c2cc3ccccc3o2)cc1,57*,-1,58,-1
O=C(NCc1ccccc1)c1cccc(COc2cccc(Cl)c2)c1,nt,nt,29,9
CCc1ccc(CC(=S)N2CCOCC2)cc1,18,2,11,2
COCC(=O)N(C)C[C@@H]1Oc2cc(-c3cccnc3)ccc2S(=O)(=O)N([C@@H](C)CO)C[C@@H]1C,5,-9,nt,nt
Cc1cc(C(=O)CSc2ccccc2)cc(C)c1O,68*,-8,39,12
CCn1nnnc1SCC(=O)Nc1ccc2c(c1)OCCO2,nt,nt,37,43*
